Reference: PubChem BioAssay (NCI)
Values joined by “and” are separate entries in the source; they are usually repeats but may differ in a detail not shown here. Equal values may be shown once. The panel holds about 83,000 compounds, 20% with a hit somewhere; the sample as a whole holds those more often.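 Step 1: grow cells in 96-well plates. Step 2: add test compound at a single concentration. Step 3: incubate 48 h. Step 4: record percent growth.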 Active and inactive are the calls of the source.

Test system: NCI-H522 lung
Assay: NCI-60 one-dose screen, 48 h (100 = growth as untreated, 0 = no growth, -100 = all killed)
Settings: 10 µM
Experimental: Growth inhibition of the NCI-H522 human Non-Small Cell Lung tumor cell line is measured as a screen for anti-cancer activity. Cells are grown in 96 well plates and exposed to the test compound for 48 hours. Compounds are tested at a single concentration, which is 10^-5 M for most compounds. The reported endpoint is percent growth (GI% or GIPRCNT), where numbers from 0 - 100% represent growth inhibition, and numbers from -100% - 0 represent cell death. For example, a value of 40 represents 60% growth inhibition. A value of 0 means no net growth occurred over the course of the experiment. A value of -40 indicates 40% of cells at the beginning of the experiment died by the end of the experiment. A value of -100 means all cells are dead at the end of the experiment.
NCI-60 Human Tumor Cell Lines Screen was performed using the standard one-dose NCI protocol, which is described in more detail at https://dtp.cancer.gov/discovery_development/nci-60/default.htm.
Compounds with GIPRCNT values below 10 were considered active. Activity score was based on GIPRCNT using the following formula: […]
Score is 0 for GIPRCNT values of 100 or above, 50 for GIPRCNT values of 0, and 100 for GIPRCNT values of -100.

SMILES	growth
CC(=O)/C=C/c1ccc(OCc2ccc(Cl)cc2)cc1	90.4% (inactive)

Same assay, conditions: 10 µM unless noted

SMILES	growth
Cc1ccc(-c2nc([P+](c3ccccc3)(c3ccccc3)c3ccccc3)c(Nc3ccccc3)o2)cc1	-33.5% (active)
CCN1C(=O)/C(=c2\sc3n(c2=O)C2C(NN=3)N(CC)C(=O)N2CC)c2ccccc21 (stereo not given)	19.9% (inactive)
O=C(CCl)n1nnnc1Cc1ccccc1	90.8% (inactive)
Cc1nnc(NS(=O)(=O)c2ccc(N=Nc3ccc(N)nc3N)cc2)s1	96.7% (inactive)
O=C(NCc1cccnc1)/C(=C\c1ccc(Br)cc1)S(=O)(=O)c1ccccc1	-71.2% (active)
COc1ccc(-c2cc(-c3cc(OC)c(OC)c(OC)c3)c(C#N)c(=O)n2CCCCC(=O)O)cc1	87.3% (inactive)
Nc1ccc(-c2nc3ccc4[nH]ncc4c3c3c2CCCC3)cc1F	22.5% (inactive)
COc1cc(OC)cc(-c2ccc(-c3ccc(C(=N)N)cn3)s2)c1	78.7% (inactive)
CCC(=C(c1ccc(OCCCN(C)C)cc1)c1ccc(OCCCN(C)C)cc1)c1ccc(Cl)cc1	-66.5% (active)
O=C1CCc2c(sc3[nH]c(=S)n(Cc4ccc(Cl)cc4)c(=O)c23)C1	-18.6% (active)
O=Nc1ccc(NO)c2ccccc12	93.3% (inactive) and 69.5% (inactive)
COc1ccc(C(c2cc(OC)c(OC)c(OC)c2)n2ccnc2)cc1O (stereo not given)	12.1% (inactive)
COc1ccccc1/C=C/C(=O)/C=C/c1ccccc1OC	-84.5% (active) and -58.5% (active)
O=C1/C(=C/c2ccc(-c3ccccc3C(F)(F)F)o2)SC(=S)N1CCc1ccc(O)cc1	-11% (active)
O=C1C(Nc2ccc(Cl)cc2)=C(I)C(=O)c2ncccc21	-58.7% (active)
Cc1ccc(-c2nc3nc(-c4ccc(F)cc4)nc(N4CCCNCC4)c3o2)cc1	-65.2% (active)
COc1ccc(S(=O)(=O)Nc2cc(Sc3cccc4cccnc34)c(O)c3ccccc23)cc1	-39% (active)
CNC(=O)c1cc(Oc2ccc3nc(NC(=O)Nc4ccc(C(F)(F)F)cc4)sc3c2)ccn1	42.4% (inactive)
O=C(CCl)N(O)c1ccc(/C=C/c2ccccc2)cc1	61.5% (inactive) and 30.4% (inactive)

SMILES	growth
Cc1ccccc1SSc1ccccc1C	60.8% (inactive)
COc1c(O)c(O)cc2c3c(oc12)CC(c1ccc2c(c1)OCO2)CC3=O (stereo not given)	54.2% (inactive)
Cn1cc(C2=C(c3cccc4ccccc34)C(=O)NC2=O)c2cc(Br)ccc21	99.8% (inactive)
O=c1c2c([nH]c3ccccc13)CCCC2	92.4% (inactive) and 37.6% (inactive)
CC1=CC=C(NC(=O)/C=C/c2ccccc2)CC1Nc1nccc(-c2cccnc2)n1 (stereo not given)	69% (inactive)
C#CCn1cnc2cnc(Nc3cccc(NC(=O)CCl)c3)nc21	-57.1% [6.25 µM] (active)
COc1ccc(-c2ccccc2)cc1-c1c(Nc2cc(Cl)cc(Cl)c2O)c(=O)c1=O	-19.6% (active)
Clc1ccc(CNc2ccc3nc(CCC4CCCCC4)[nH]c3c2)cc1	54.8% (inactive)
O=C(CC1(O)C(=O)Nc2ccc(Br)cc21)c1ccc(Cl)cc1 (stereo not given)	81% (inactive)
CN(C)C(=O)c1cc2cnc(Nc3ccc(-c4csc5c(=S)cc(N6CCOCC6)oc45)cc3)nc2n1C1CCCC1	4.24% (active)
c1ccc(Cc2cccc[n+]2C(c2ccccc2)c2ccccc2)cc1	10.2% (inactive)
Cc1nonc1-c1ccc2c(c1)OCO2	102% (inactive) and 103% (inactive)
O=C1C(c2c[nH]c3ccccc23)=C(c2coc3cc(Br)ccc23)C(=O)N1O	89.4% (inactive)
CCCN1C(=O)/C(=c2\sc3n(c2=O)NC2C(N=3)N(CC)C(=O)N2CC)c2ccccc21 (stereo not given)	11.9% (inactive)
C=C1CCC2C3(C)COC(c4ccc(NC(C)=O)cc4)OC3CCC2(C)C1C/C=C1/C(=O)OCC1O (stereo not given)	29.5% (inactive)
Cc1cc(N2CCCCC2)nc(NCc2cc(Nc3ccnc4cc(Cl)ccc34)ccc2F)n1	-57.9% (active)
Nc1[nH]nc(Nc2ccccc2)c1-c1nc2ccccc2s1	-44.6% (active)
CC(C)(C)c1cc(C(C)(C)c2ccccc2)cc(Cc2cc(C(C)(C)c3ccccc3)cc(C(C)(C)C)c2O)c1O	79.2% (inactive)
COC(=O)[C@H]1Cc2c([nH]c3ccccc23)[C@@H](c2cccs2)N1	78.9% (inactive)

Same assay, conditions: 100 µM

SMILES	growth
CC(=O)/C=C/c1ccc(OCc2ccc(Cl)cc2)cc1	-3.06% (active)
